# Measurements: ChEMBL document CHEMBL2218924, “A broad activity screen in support of a chemogenomic map for kinase signalling research and drug discovery” (Biochem J, 2013)
# Experiments:
# [1] = molecular target: T1, Aurora kinase C (Homo sapiens) (UniProt Q9UQB9); settings: at 1 µM
# T1 sequence (whole entry): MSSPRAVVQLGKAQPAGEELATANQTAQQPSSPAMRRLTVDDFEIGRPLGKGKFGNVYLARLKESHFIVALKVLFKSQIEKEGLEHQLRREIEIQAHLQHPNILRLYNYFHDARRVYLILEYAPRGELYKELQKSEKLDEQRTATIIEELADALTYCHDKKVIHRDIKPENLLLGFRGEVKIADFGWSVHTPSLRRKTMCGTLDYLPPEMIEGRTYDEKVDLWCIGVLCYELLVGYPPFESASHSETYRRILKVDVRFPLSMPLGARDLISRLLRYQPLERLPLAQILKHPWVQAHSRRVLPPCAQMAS
# [2] = molecular target: T1, Aurora kinase C (Homo sapiens); settings: at 10 µM
# [3] = molecular target: Tyrosine-protein kinase receptor UFO (Homo sapiens) (UniProt P30530); settings: at 1 µM
# Sequence of Tyrosine-protein kinase receptor UFO (Homo sapiens) (P30530 whole entry): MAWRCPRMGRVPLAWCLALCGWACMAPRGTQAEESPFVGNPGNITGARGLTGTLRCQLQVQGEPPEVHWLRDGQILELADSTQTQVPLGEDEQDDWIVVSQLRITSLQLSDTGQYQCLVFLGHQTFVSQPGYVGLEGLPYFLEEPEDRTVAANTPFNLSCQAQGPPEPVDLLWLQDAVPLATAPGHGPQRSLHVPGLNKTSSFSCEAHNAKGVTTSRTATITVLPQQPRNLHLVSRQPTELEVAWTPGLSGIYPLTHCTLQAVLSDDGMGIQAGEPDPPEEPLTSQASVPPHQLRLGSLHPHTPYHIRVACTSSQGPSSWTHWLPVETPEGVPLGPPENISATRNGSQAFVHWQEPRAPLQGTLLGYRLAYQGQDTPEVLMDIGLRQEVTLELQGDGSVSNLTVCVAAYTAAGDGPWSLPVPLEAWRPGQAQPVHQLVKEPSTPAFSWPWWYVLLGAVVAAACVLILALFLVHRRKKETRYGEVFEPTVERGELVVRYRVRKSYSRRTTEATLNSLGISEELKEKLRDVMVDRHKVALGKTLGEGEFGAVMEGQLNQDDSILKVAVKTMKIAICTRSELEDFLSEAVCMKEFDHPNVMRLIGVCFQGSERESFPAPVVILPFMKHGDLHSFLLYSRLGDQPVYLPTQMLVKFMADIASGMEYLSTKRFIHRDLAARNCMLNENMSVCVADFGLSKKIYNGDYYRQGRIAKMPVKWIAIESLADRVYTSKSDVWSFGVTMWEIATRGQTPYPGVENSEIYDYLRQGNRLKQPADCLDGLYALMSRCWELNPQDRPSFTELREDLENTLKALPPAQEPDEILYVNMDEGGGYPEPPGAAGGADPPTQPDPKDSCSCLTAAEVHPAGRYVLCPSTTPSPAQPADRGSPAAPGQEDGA
# [4] = molecular target: Tyrosine-protein kinase receptor UFO (Homo sapiens) (UniProt P30530); settings: at 10 µM
# [5] = molecular target: Protein-tyrosine kinase 6 (Homo sapiens) (UniProt Q13882); settings: at 1 µM
# Sequence of Protein-tyrosine kinase 6 (Homo sapiens) (Q13882 whole entry, looked up): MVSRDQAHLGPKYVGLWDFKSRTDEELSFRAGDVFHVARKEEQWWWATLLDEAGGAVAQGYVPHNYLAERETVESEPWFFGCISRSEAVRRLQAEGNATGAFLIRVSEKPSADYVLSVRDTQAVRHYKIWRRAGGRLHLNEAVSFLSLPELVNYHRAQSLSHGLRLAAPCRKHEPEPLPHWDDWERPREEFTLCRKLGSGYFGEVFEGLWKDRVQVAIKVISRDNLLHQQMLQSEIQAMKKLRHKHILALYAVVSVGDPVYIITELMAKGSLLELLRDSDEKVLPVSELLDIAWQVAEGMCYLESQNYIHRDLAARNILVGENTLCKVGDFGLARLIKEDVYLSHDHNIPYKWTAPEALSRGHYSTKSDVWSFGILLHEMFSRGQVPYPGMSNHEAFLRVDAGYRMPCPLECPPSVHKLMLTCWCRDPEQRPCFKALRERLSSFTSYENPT
# [6] = molecular target: Protein-tyrosine kinase 6 (Homo sapiens) (UniProt Q13882); settings: at 10 µM
# [7] = molecular target: Tyrosine-protein kinase BTK (Homo sapiens) (UniProt Q06187); settings: at 1 µM
# Sequence of Tyrosine-protein kinase BTK (Homo sapiens) (Q06187 whole entry): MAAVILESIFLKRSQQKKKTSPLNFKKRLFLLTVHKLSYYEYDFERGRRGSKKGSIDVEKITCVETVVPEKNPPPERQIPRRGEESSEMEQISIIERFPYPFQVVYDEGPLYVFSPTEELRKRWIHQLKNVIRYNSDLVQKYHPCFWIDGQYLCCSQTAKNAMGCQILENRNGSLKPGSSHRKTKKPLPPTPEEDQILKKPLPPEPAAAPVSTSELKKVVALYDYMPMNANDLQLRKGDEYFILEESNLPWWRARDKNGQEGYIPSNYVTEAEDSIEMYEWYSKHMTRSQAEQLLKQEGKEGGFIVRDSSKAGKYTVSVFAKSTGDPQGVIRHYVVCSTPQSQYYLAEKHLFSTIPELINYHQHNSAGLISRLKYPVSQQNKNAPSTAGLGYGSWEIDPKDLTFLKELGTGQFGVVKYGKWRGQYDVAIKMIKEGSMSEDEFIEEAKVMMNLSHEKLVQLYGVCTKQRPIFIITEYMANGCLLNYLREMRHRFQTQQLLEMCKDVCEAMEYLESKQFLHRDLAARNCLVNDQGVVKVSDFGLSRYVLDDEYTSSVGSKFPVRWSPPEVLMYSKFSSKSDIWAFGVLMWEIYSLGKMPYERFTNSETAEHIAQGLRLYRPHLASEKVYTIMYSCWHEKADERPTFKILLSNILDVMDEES
# [8] = molecular target: Tyrosine-protein kinase BTK (Homo sapiens) (UniProt Q06187); settings: at 10 µM
# [9] = molecular target: Tyrosine-protein kinase Blk (Homo sapiens) (UniProt P51451); settings: at 1 µM
# Sequence of Tyrosine-protein kinase Blk (Homo sapiens) (P51451 2-505 limits assumed): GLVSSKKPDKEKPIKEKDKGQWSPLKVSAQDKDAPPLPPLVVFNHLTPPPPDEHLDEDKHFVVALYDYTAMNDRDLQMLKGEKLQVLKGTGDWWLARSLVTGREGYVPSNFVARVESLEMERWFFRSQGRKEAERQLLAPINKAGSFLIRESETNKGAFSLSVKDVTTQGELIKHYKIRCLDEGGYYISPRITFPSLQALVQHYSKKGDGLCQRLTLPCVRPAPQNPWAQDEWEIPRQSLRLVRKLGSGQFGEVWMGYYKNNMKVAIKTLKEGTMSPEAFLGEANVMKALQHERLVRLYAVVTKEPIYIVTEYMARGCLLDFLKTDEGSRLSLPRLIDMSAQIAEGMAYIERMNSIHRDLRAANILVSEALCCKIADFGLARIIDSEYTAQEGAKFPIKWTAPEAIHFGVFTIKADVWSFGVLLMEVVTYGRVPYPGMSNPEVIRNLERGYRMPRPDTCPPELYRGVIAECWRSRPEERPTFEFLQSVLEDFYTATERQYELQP
# [10] = molecular target: Tyrosine-protein kinase Blk (Homo sapiens) (UniProt P51451); settings: at 10 µM
SMILES,residual activity [1] [%],residual activity [2] [%],residual activity [3] [%],residual activity [4] [%],residual activity [5] [%],residual activity [6] [%],residual activity [7] [%],residual activity [8] [%],residual activity [9] [%],residual activity [10] [%]
CC(C)n1cnc2/c(=N/c3cccc(Cl)c3)nc(NCCO)[nH]c21,74,52,94,44,105,100,72,32,79,15
Nc1cccc(-c2cc3c(Oc4cccc(O)c4)ncnc3[nH]2)c1,72,20,101,39,0,0,21,-1,7,1
c1ccc(-c2n[nH]c3c2oc2ccccc23)cc1,–,–,81,73,–,–,–,–,98,49
CO[C@H]1C[C@@H]2CC[C@@H](C)[C@@](O)(O2)C(=O)C(=O)N2CCCC[C@H]2C(=O)O[C@H]([C@H](C)C[C@@H]2CC[C@@H](O)[C@H](OC)C2)CC(=O)[C@H](C)/C=C(\C)[C@@H](O)[C@@H](OC)C(=O)[C@H](C)C[C@H](C)/C=C/C=C/C=C/1C,79,69,89,84,101,102,91,106,90,82
Cn1nc2c3c(cccc31)C(=O)c1ccccc1-2,72,58,90,63,103,–,94,76,111,91
Cc1nc2cc3nc(-c4cccs4)cnc3cc2n1C,102,42,87,68,109,98,93,83,100,48
N#Cc1cnc2cnc(NCc3cccnc3)cc2c1Nc1ccc(F)c(Cl)c1,71,54,19,22,–,–,70,58,4,3
N#CCCc1ccc2c(c1)-c1[nH]c3ccc([N+](=O)[O-])cc3c1CC(=O)N2,63,22,57,35,–,–,79,66,24,11
O=c1cc(-c2cccc3c2Sc2ccccc2S3)oc(N2CCOCC2)c1,102,92,102,86,109,96,87,80,101,76
CNc1cc2c(Nc3cccc(Br)c3)ncnc2cn1,85,64,75,69,69,53,98,83,103,65
Ic1cccc(CSc2nnc(-c3ccncc3)o2)c1,79,74,74,60,105,96,79,95,87,61
Cc1cccc(-c2[nH]c(C(C)(C)C)nc2-c2ccc3c(c2)OCO3)n1,–,82,87,81,–,102,–,–,–,106
Cc1cncc2cccc(S(=O)(=O)N3CCCN(C(=O)CN)C[C@H]3C)c12,5,1,88,74,–,–,–,–,122,75
Nc1nc(Nc2ccc(S(N)(=O)=O)cc2)nn1C(=S)Nc1c(F)cccc1F,-2,0,3,2,49,8,79,27,7,0
Cc1cc(Nc2nc(-c3ccccc3)nc3ccccc23)n[nH]1,7,4,33,3,40,4,19,0,9,1
NC(=O)c1ccc2[nH]c(-c3ccc(Oc4ccc(Cl)cc4)cc3)nc2c1,72,79,107,70,102,103,89,86,103,77
O=C1NC(=O)/C(=C\c2ccc3nccnc3c2)S1,106,59,75,54,99,103,99,93,114,79
COc1ccc(CNc2nc(N(CCO)CCO)nc3c2ncn3C(C)C)cc1,75,85,92,75,104,101,88,86,96,83
CC[n+]1c(/C=C/N(C)c2ccccc2)n(-c2ccccc2)c2ccc(-c3nc4ccccc4s3)cc21,107,93,134,58,109,94,87,58,100,55

SMILES,residual activity [1] [%],residual activity [2] [%],residual activity [3] [%],residual activity [4] [%],residual activity [5] [%],residual activity [6] [%],residual activity [7] [%],residual activity [8] [%],residual activity [9] [%],residual activity [10] [%]
COc1cc2ncc(-c3ccccc3)nc2cc1OC,–,–,96,84,–,–,–,–,–,–
Cn1cnc2cc3c(Nc4cccc(Br)c4)ncnc3cc21,80,52,77,57,78,55,67,44,50,18
Nc1ccc2ncnc(NCCc3ccc(Oc4ccccc4)cc3)c2c1,89,87,72,33,95,79,95,94,68,18
COc1ccc(S(=O)(=O)N(CCO)c2ccccc2CN(C)C/C=C/c2ccc(Cl)cc2)cc1,83,88,107,82,100,88,–,93,99,58
CCN(CC)CCCCN1c2ccccc2Oc2ccc(Cl)cc21,108,92,88,83,118,108,78,109,110,88
Cc1cc2ncc(-c3ccccc3)nc2cc1C,104,87,100,88,103,101,94,105,–,95
Cc1ccc(NC2=CC(=O)c3sc(C)nc3C2=O)cc1,85,85,103,112,111,108,93,86,112,96
Cc1ccc(S(=O)(=O)/C=C/C#N)cc1,93,90,107,94,107,106,98,96,108,117
N#CC(C#N)=C(N)/C(C#N)=C/c1ccc(O)cc1,–,–,92,87,–,–,94,118,–,–
COc1ccc(C(=O)Nc2sc3c(c2C(N)=O)CCCC3)cc1OC,97,76,76,76,108,114,84,118,109,94
Cc1nc(-c2ccccc2)c(-c2ccncc2)o1,93,81,112,79,59,43,91,83,95,80
N#C/C(=C(\N)Sc1ccc(N)cc1)c1ccccc1C(F)(F)F,84,83,96,73,105,114,91,93,90,79
O=Nc1c(-c2c(O)[nH]c3ccccc23)[nH]c2ccccc12,61,49,17,8,91,23,31,4,11,0
CC(C)n1cnc2c(NCc3ccccc3)nc(NCCCO)nc21,95,89,105,75,89,82,93,94,78,71
O=C1Nc2cc(Br)ccc2/C1=C1/Nc2ccccc2/C1=N\O,74,76,52,39,90,102,1,0,1,5
c1ccc2c(-c3ccncc3)c[nH]c2c1,66,46,81,75,95,75,99,–,–,107
O=C(O)c1ccc2c3c1cccc3c(=O)n1c3ccccc3nc21,82,43,61,35,110,105,88,83,99,81
O=C1Nc2ccc(Br)cc2/C1=C\c1cc2c([nH]1)CCCC2,82,69,72,62,107,107,–,109,82,38
